# From the supplement of paper PMC12350171
# Where a name gives a salt, the structure may show the parent alone. Unmarked numbers belong to inactive results.
# Tests used:
# Conditions in all cases: 20 µM
# [1] = test system: Salmonella enterica typhimurium; test: growth AUC normalised to DMSO control (fraction of control); higher = less growth inhibition, active = hit call of the paper
# Method in brief: (§1)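 For the AUC endpoint, growth curves were integrated by the trapezoidal rule up to the exponential-to-stationary transition and normalised to DMSO controls on the same plate. The curves came from OD578 readings taken hourly for 24 h, in three biological replicates. Pathogens had been passaged anaerobically twice and inoculated at an OD578 of 0.01 into pre-reduced mGAM plates carrying 20 μM compound and 1% DMSO, sealed with breathable membranes. Medium for Haemophilus parainfluenzae also contained hemin and NAD.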
# Shigella flexneri = test: as above
# Method in brief: as §1
# Vibrio cholerae = test: as above
# Method in brief: as §1
# [2] = test system: Yersinia pseudotuberculosis; test: as above
# Method in brief: as §1
# P. vulgatus RND KO = test: growth AUC normalised to DMSO control (median) (fraction of control); higher = less growth inhibition, active = hit call of the paper
# Method in brief: (§2)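 Area under the growth curve, calculated by the trapezoidal rule up to entry into stationary phase, was normalised to vehicle wells on the same plate. Strains had been passaged twice overnight without oxygen and then grown in mGAM in 96-well plates from OD578 0.01, each with an approved-drug library compound at 20 μM in 1% DMSO. OD578 was read hourly over 24 h in an anaerobic incubator, and the median of three biological replicates is given.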
# P. vulgatus WT = test: as above
# Method in brief: as §2
# [3] = test system: S. enterica typhimurium WT; test: as above
# Method in brief: as §2
# [4] = test system: S. enterica typhimurium tolC KO; test: as above
# Method in brief: as §2
# 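Wherever growth AUC normalised to DMSO control (median) is given: active when median AUC fell below 0.1.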
Structure (SMILES),growth AUC normalised to DMSO control [1],growth AUC normalised to DMSO control (Shigella flexneri),growth AUC normalised to DMSO control (Vibrio cholerae),growth AUC normalised to DMSO control [2],growth AUC normalised to DMSO control (P. vulgatus RND KO),growth AUC normalised to DMSO control (P. vulgatus WT),growth AUC normalised to DMSO control [3],growth AUC normalised to DMSO control [4]
O=C(CCCN1CC=C(n2c(=O)[nH]c3ccccc32)CC1)c1ccc(F)cc1 [Droperidol],0.989,0.985,0.892,0.98,0.982,0.976,0.99,0.936
CC(=O)[C@H]1CC[C@H]2[C@@H]3C[C@H](C)C4=CC(=O)CC[C@]4(C)[C@H]3[C@@H](O)C[C@]12C [Medrysone],0.994,0.962,0.974,0.991,0.997,1.02,1.01,0.976
COC(c1ccccc1)(c1ccccc1)[C@H](Oc1nc(C)cc(C)n1)C(=O)O [Ambrisentan],0.98,1.02,1.01,1.01,0.997,0.983,0.991,0.99
CN(C)c1ccc(O)c2c1C[C@H]1C[C@H]3[C@H](N(C)C)C(=O)C(C(N)=O)=C(O)[C@@]3(O)C(=O)C1=C2O [Minocycline hydrochloride],0.00774 (active),0.0229 (active),0.0305 (active),0.0367 (active),0.0156 (active),0.0185 (active),0.0116 (active),0.00184 (active)
NC(=O)c1cnccn1 [Pyrazinamide],0.99,0.92,0.993,0.99,0.992,0.993,0.999,0.999
Cc1oncc1C(=O)Nc1ccc(C(F)(F)F)cc1 [Leflunomide],0.989,0.988,0.914,1,0.957,1,0.996,0.896
CCOc1nc2cccc(C(=O)O)c2n1Cc1ccc(-c2ccccc2-c2nnn[nH]2)cc1 [Candesartan],1.01,1.02,1.04,1.01,1.01,1,1.01,0.987
CCCCOc1cc(C(=O)NCCN(CC)CC)c2ccccc2n1 [Dibucaine],1,1.03,1.03,1.05,1.04,1.01,1.01,0.993
CCCCC1(COC(=O)CCC(=O)O)C(=O)N(c2ccccc2)N(c2ccccc2)C1=O [Suxibuzone],1,1,0.993,1.01,1.02,1.03,1.01,0.985
O=C1NCCN1CCN1CCC(c2cn(-c3ccc(F)cc3)c3ccc(Cl)cc23)CC1 [Sertindole],1.02,1.04,1.02,1.01,0.833,0.905,1,0.949
COC(=O)Nc1nc2cc(C(=O)c3ccccc3)ccc2[nH]1 [Mebendazole],0.975,0.975,0.951,0.996,0.998,0.991,0.998,0.989
CC(C)(C)NCC(O)COc1cccc2c1CC(O)C(O)C2 (stereo not given) [Nadolol],0.99,0.999,1,1,1.02,1.01,1,1
CC(C)C(=O)Nc1ccc([N+](=O)[O-])c(C(F)(F)F)c1 [Flutamide],1.01,1.04,1.01,0.988,1,1.01,0.985,0.96
NS(=O)(=O)c1cc(Cl)c(Cl)c(S(N)(=O)=O)c1 [Dichlorphenamide],1.01,1.06,1.07,1.02,1.05,1.04,0.995,1.01
CCCCN(CCCC)CCCOC(=O)c1ccc(N)cc1 [Butacaine],0.988,1.01,0.981,1,1.05,1.04,1.01,1
NCCc1cc[nH]n1 [Betazole hydrochloride],0.986,0.97,0.979,0.968,0.999,1.02,1,0.999
COc1ccc2c(c1)C(=O)N(CCc1ccc(S(=O)(=O)NC(=O)NC3CCCCC3)cc1)C(=O)C2(C)C [Gliquidone],1,1.02,0.995,1,0.994,1.01,1.01,1
C[C@@H]1CCC[C@H](C)N1NC(=O)c1ccc(Cl)c(S(N)(=O)=O)c1 [Clopamide],0.976,0.97,0.982,0.992,1,0.981,1.01,0.988
CC(CN(C)C)C(C)(O)Cc1ccc(Cl)cc1 (stereo not given) [Clobutinol hydrochloride],0.999,0.98,0.987,0.993,0.999,1.03,1.01,0.994
CC(C(=O)O)c1ccc(C(=O)c2cccs2)cc1 (stereo not given) [Suprofen],0.987,1.04,1.05,1.02,1.01,1.03,0.996,0.995
COc1ccc(-c2cc(=S)ss2)cc1 [Anethole-trithione],1.02,1.05,0.91,1.19,1.02,1.04,0.985,0.91
CC(C)NCC(O)c1cc(O)cc(O)c1 (stereo not given) [Metaproterenol sulfate],0.995,0.967,0.998,0.988,0.986,1,1.01,0.997
C=CC1=C(C(=O)O)N2C(=O)[C@@H](NC(=O)/C(=N\O)c3csc(N)n3)[C@H]2SC1 [Cefdinir],0.00595 (active),0.00663 (active),0.0728 (active),0.023 (active),0.0139 (active),0.0141 (active),0.0086 (active),0.00501 (active)
C#C[C@]1(OC(C)=O)CC[C@H]2[C@@H]3CCC4=CC(=NO)CC[C@@H]4[C@H]3CC[C@@]21CC (mixture of isomers) [Norgestimate],0.995,0.971,0.984,0.988,0.836,0.88,0.999,0.955
O=C1NCCN1c1ncc([N+](=O)[O-])s1 [Niridazole],0.0187 (active),0.204 (active),0.036 (active),0.93,0.00953 (active),0.00802 (active),0.0321 (active),0.0104 (active)
CN1CCN(C(c2ccccc2)c2ccccc2)CC1 [Cyclizine hydrochloride],0.987,1.01,0.982,0.995,1.02,1.04,1.01,0.998
CS(=O)(=O)Nc1ccc([N+](=O)[O-])cc1Oc1ccccc1 [Nimesulide],0.985,0.953,0.907,0.984,0.983,0.979,0.988,0.984
CC(=O)SCC(Cc1ccccc1)C(=O)NCC(=O)OCc1ccccc1 (stereo not given) [Racecadotril],1,1,1,1.01,1.06,1.05,1,0.963
O=C1O[C@H]([C@@H](O)CO)C(O)=C1O [Ascorbic acid],1.02,1.07,1.02,0.989,1.05,1.04,1.01,0.997
CCN(CC)C(=O)Nc1ccc(OCC(O)CNC(C)(C)C)c(C(C)=O)c1 (stereo not given) [Celiprolol hydrochloride],0.995,0.992,0.99,1.01,0.997,1.01,0.994,0.994
